Results taken from PubChem BioAssay (NCATS).
“And” between values parts separate entries of the source, which are not always exact repeats. Equal entries are not always repeated. Records with an inconclusive call do not appear. The source made the active and inactive calls. Calls come from the whole dose curve; as a rule, active = well fitted curve in the direction sought with a large enough effect; inconclusive = small, poorly fitted or top-dose-only effect, or another doubt; inactive = no such curve, though single readings can be large; an effect the other way counts as inactive or inconclusive.

Tests used:
[1] = target: Cellular tumor antigen p53 (Homo sapiens) (UniProt P04637); assay: Primary qHTS for small molecule compounds that upregulate eGFP-tagged delta133p53alpha (in N-terminal) cells. (AID 2060322); details: NCI-H358 eGFP-delta133p53alpha fluorescence, 24 h; activation: stronger effect = higher value; note: nearly all actives have a fitted effect of over 75% in size; note: potency is the fitted concentration of half-maximal effect;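 for activation: cells pre-induced with doxycycline then dosed without doxycycline; series mostly up to about 56 µM; 0% = DMSO vehicle and 100% = reference activator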
Method in brief: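 NCI-H358 cells pre-induced 24 h with 10 ng/ml doxycycline for eGFP-delta133p53alpha, plated dox-free and exposed 24 h at 37C to titrated compounds. Fixed, Hoechst-stained; gated GFP peak intensity by laser scanning cytometry, normalized to DMSO (0%) and 57.5 uM 5-azacytidine (100%).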

[2] = target: Aldehyde dehydrogenase, mitochondrial (Homo sapiens) (UniProt P05091); assay: qHTS for Inhibitors of the Aldehyde Dehydrogenase Family (ALDH2) Primary screen (AID 2061308);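 note: plate controls were vehicle for no effect and reference inhibitor for full effect; nearly all actives have a fitted effect of over 55% in size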
[3] = target: Retinaldehyde dehydrogenase 3 (Homo sapiens) (UniProt P47895); assay: qHTS for Inhibitors of the Aldehyde Dehydrogenase Family (ALDH1A3) Primary screen (AID 2061315);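 note: plate controls were DMSO vehicle for no effect and reference inhibitor for full effect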
[4] = BET inhibitor-based combinations targeting novel dependencies in MECOM-rearranged (r) AML: SET-2 cell line (AID 2202231); details: SET-2 AML cells viability, CellTiter-Glo luminescence, 48 h; viability: stronger effect = lower value, concentration not given here; note: nearly all actives have a fitted effect of over 35% in size; note: potency is the fitted concentration of half-maximal effect;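 for viability: plate controls were DMSO treated cells for no effect and wells without cells for full effect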
Method in brief: (§1)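 Luminescent ATP readout (CellTiter-Glo) after 48 hr drug exposure gives viability. Curves span 11 concentrations and are normalized to DMSO and empty wells. Activity is reported as area under the curve and its Z-transform within each cell line.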

[5] = BET inhibitor-based combinations targeting novel dependencies in MECOM-rearranged (r) AML: OCI-AML3 cell line (AID 2202232); details: Potency: OCI-AML3 viability; note: nearly all actives have a fitted effect of over 35% in size; note: potency is the fitted concentration of half-maximal effect
Method in brief: as §1

[6] = BET inhibitor-based combinations targeting novel dependencies in MECOM-rearranged (r) AML: UCSD-AML1 cell line (AID 2202235); note: nearly all actives have a fitted effect of over 40% in size; note: potency is the fitted concentration of half-maximal effect
Method in brief: (§2)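 Luminescent ATP readout (CellTiter-Glo, 15 min at room temperature) after 48 hr drug exposure gave viability. Dose-response curves, normalized to DMSO and empty-well controls, were summarized as area under the curve and its mean-centred Z-score.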

[7] = BET inhibitor-based combinations targeting novel dependencies in MECOM-rearranged (r) AML: AML-191 cell line (AID 2202236; note: nearly all actives have a fitted effect of over 35% in size; note: potency is the fitted concentration of half-maximal effect)
Method in brief: as §1

[8] = BET inhibitor-based combinations targeting novel dependencies in MECOM-rearranged (r) AML: MV-4-11 cell line (AID 2202233); note: nearly all actives have a fitted effect of over 45% in size; note: potency is the fitted concentration of half-maximal effect
Method in brief: as §2

[9] = BET inhibitor-based combinations targeting novel dependencies in MECOM-rearranged (r) AML: HNT-34 cell line (AID 2202234); note: nearly all actives have a fitted effect of over 35% in size; note: potency is the fitted concentration of half-maximal effect
Method in brief: as §2

[10] = BET inhibitor-based combinations targeting novel dependencies in MECOM-rearranged (r) AML: AML-194 cell line (AID 2202237; note: nearly all actives have a fitted effect of over 40% in size; note: potency is the fitted concentration of half-maximal effect)
Method in brief: as §1

Sequence of Cellular tumor antigen p53 (Homo sapiens) (P04637 whole entry, looked up): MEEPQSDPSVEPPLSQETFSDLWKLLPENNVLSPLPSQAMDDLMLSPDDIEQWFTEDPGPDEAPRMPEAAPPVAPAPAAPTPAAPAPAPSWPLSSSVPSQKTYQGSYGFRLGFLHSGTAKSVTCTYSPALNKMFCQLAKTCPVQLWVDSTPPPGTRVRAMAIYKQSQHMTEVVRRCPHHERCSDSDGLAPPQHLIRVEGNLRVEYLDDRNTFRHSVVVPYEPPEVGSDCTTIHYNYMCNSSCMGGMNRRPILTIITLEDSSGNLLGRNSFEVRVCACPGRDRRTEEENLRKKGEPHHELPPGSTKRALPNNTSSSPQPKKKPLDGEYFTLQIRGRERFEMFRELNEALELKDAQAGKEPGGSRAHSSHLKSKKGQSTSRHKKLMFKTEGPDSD

CCC(=O)N[C@H]1CC[C@H](C(=O)N(C)c2ccc(-c3nc4ccccc4o3)cc2)C1
inactive: activation [1] 18% | Potency [2] | Potency [3] | viability [4] 98.9% | Potency [6]
active: Potency [5] 18.6 µM | Potency [7] 20.9 µM

COc1ccc(CNc2nc(N(CCO)CCO)nc3c2ncn3C(C)C)cc1
inactive: Potency [2] | Potency [3]
active: Potency [1] 8.49 µM | Potency [4] 8.33 µM | Potency [8] 6.61 µM | Potency [9] 7.42 µM | Potency [6] 7.42 µM | Potency [7] 3.32 µM | Potency [10] 5.9 µM

CC1(C)CNc2cc(NC(=O)c3cccnc3NCc3ccncc3)ccc21
inactive: activation [1] -11.7% and 7.64% | Potency [2] | Potency [3] | viability [4] 63% | Potency [5] | Potency [10]

COc1ccc(CCN2CCN(CCCc3ccccc3)CC2)cc1OC
inactive: activation [1] 20.6% and -1.43% | Potency [2] | Potency [3] | Potency [5] | Potency [6] | Potency [7] | Potency [10]
active: Potency [4] 18.6 µM

O=c1ccn([C@@H]2O[C@H](CO)[C@@H](O)[C@H]2O)c(=O)[nH]1
inactive: activation [1] 10.3% | Potency [2] | Potency [3] | viability [4] 115% | Potency [5] | Potency [9] | Potency [6] | Potency [7] | Potency [10]

CS(=O)(=O)N1CCC(NC(=O)c2[nH]ncc2NC(=O)c2c(Cl)cccc2Cl)CC1
active: Potency [1] 3.01 µM | Potency [4] 2.35 µM | Potency [8] 0.59 µM | Potency [9] 2.09 µM | Potency [6] 1.48 µM | Potency [7] 1.18 µM | Potency [10] 1.86 µM
inactive: Potency [2] | Potency [3]

N#C[C@@H]1C[C@@H]2C[C@@H]2N1C(=O)[C@@H](N)C12CC3CC(CC(O)(C3)C1)C2
active: Potency [10] 14.8 µM
inactive: activation [1] -3% | Potency [2] | Potency [3] | viability [4] 110% | Potency [5] | Potency [9]

c1cc(-c2cnn3cc(-c4ccc(N5CCNCC5)cc4)cnc23)c2cccnc2c1
active: Potency [1] 15.1 µM | Potency [4] 5.25 µM | Potency [8] 3.32 µM | Potency [9] 11.8 µM | Potency [6] 8.33 µM | Potency [7] 4.68 µM
inactive: Potency [2] | Potency [3]

Cc1c(C(=O)N2CCOc3ccc(-c4ccc(N)nc4)cc3C2)ccc(S(C)(=O)=O)c1F
inactive: Potency [2] | Potency [3]
active: Potency [1] 26.9 µM | Potency [4] 13.2 µM | Potency [8] 6.61 µM | Potency [9] 2.95 µM | Potency [6] 0.742 µM | Potency [7] 1.86 µM

Cc1ccn(-c2ccc(-c3ncco3)cc2)c(=O)c1-c1ccc2nc(N)ncc2c1
inactive: activation [1] 28.6% | Potency [2] | Potency [3] | viability [4] 114%
active: Potency [8] 6.61 µM | Potency [9] 0.372 µM

CC#CC(=O)N1CCC[C@H]1c1nc(-c2ccc(C(=O)Nc3ccccn3)cc2)c2c(N)nccn12
inactive: activation [1] 15.7% | Potency [2] | Potency [3] | viability [4] 96.5% | Potency [5] | Potency [9] | Potency [6] | Potency [10]

CCCS(=O)(=O)Nc1ccc(F)c(C(=O)c2c[nH]c3ncc(Cl)cc23)c1F
inactive: activation [1] 27.8% and 12.5% | Potency [2] | Potency [3] | Potency [5] | Potency [6] | Potency [10]
active: Potency [4] 16.6 µM | Potency [9] 11.8 µM

CN1C(=O)N[C@@H](Cc2c[nH]c3c(Cl)cccc23)C1=O
inactive: activation [1] -25.9% | Potency [2] | Potency [3] | viability [4] 110% | Potency [8] | Potency [9] | Potency [6] | Potency [7] | Potency [10]

Cc1cccc(CC(=O)N2CCc3c2ccc(-c2cn(C)c4ncnc(N)c24)c3F)n1
inactive: activation [1] 0.893% | Potency [2] | Potency [3]
active: Potency [4] 5.9 µM | Potency [8] 5.9 µM | Potency [9] 4.17 µM
